# Source: PubChem (several laboratories)
# EBV LMP1 NFkB: inhibitors of Epstein-Barr LMP1-induced NF-kappaB reporter; LMP1-induced NF-kappaB luciferase reporter cells, luminescence; inhibition, % at 12.5 µM; 350,000 tested, 0.69% active; AID 504558; in the data active = inhibition above about 41%;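 also: 0% = neutral control wells and 100% = reference inhibitor control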
# TROY signal inh: inhibitors of TROY-dependent NF-kB signaling; Q293 LMP1-TROYcd NF-kB luciferase reporter, 4 h; 360,000 tested, 0.98% active; inhibition, % at 10 µM;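 active = compounds whose plate-normalised and pattern-corrected inhibition of the luciferase reporter signal at the single screening dose is 50% or more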
# LGR2 antag: Drosophila LGR2 receptor signaling inhibition | HEK293 LGR2, CRE-luciferase, bursicon-stimulated, 4 h | inhibition, % at 9.99 µM | 380,000 tested, 0.35% active | AID 720647;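 active = drop in luminescence signal, shown as inhibition above about 50% in the replicate tests, limit read from the data, passing the limit was not always enough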;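 also: agonist challenge used bursicon conditioned medium at about half maximal strength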
# TRPM1 prom inh: reduces MITF-dependent TRPM1 promoter luciferase signal. SK-MEL-5 TRPM1 promoter luciferase, 24 h. inhibition, % at 12.5 µM. 330,000 tested, 0.83% active. AID 488899;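 active = mean inhibition across replicates of 60% or more, whatever share of single replicates reaches that level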
# MITF TRPM1 HTS: increases MITF-driven TRPM1 promoter luciferase signal; AID 588334; SK-MEL-5 TRPM1-promoter luciferase, 24 h; % of positive control, neutral wells = 0; activation, % at 12.5 µM; 300,000 tested, 0.75% active;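 active = mean activation of at least 80% with every replicate also reaching 80%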;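 also: 0% = neutral control wells and 100% = parthenolide positive control wells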
# TWEAK-Fn14 inh: inhibitors of TWEAK-Fn14 interaction signaling | AID 1159606 | TWEAK-stimulated Fn14 reporter cells, luciferase luminescence, 8 h | 360,000 tested, 2% active | inhibition, % at 10 µM; in the data active = inhibition above about 50%
# An asterisk follows results filed as active; ? = inconclusive; . = no result shown. Hits are enriched below; roughly 3% of the tested compounds scored in any of these assays.
SMILES,EBV LMP1 NFkB,TROY signal inh,LGR2 antag,TRPM1 prom inh,MITF TRPM1 HTS,TWEAK-Fn14 inh
CC(=O)N(C)C[C@H]1Oc2ncc(C#Cc3ccccc3)cc2C(=O)N([C@H](C)CO)C[C@H]1C,.,.,7.6,.,.,.
Cc1ccc(C(=O)Nc2nc3ccccc3s2)s1,-52.3,10.4,.,-51.1,52.3,69.1*
O=C(c1cccs1)N1CCN=C1SCc1ccccc1,2.4,-2.3,.,-15.1,13.2,-1.4
CCCC(=O)Nc1ccc2c(c1)OC[C@H](C)N(Cc1cccc(F)c1)C[C@H](C)[C@@H](OC)CN(C)C2=O,.,.,12.1,.,.,.
C[C@H](CO)N1C[C@H](C)[C@H](CN(C)S(=O)(=O)c2cn(C)cn2)Oc2ccc(NC(=O)Cc3cn(C)c4ccccc34)cc2C1=O,.,.,-5.9,.,.,.
COC(=O)COc1ccc(-c2nccc(-c3ccccn3)n2)cc1,20.2,8.6,-21.7,22.0,-15.9,60.7*
Clc1ccc(C(c2nnnn2C2CCCC2)N2CCN(c3nc4ccccc4s3)CC2)cc1 (stereo unspecified),-5.3,59.2*,6.5,5.5,-7.0,73.9*
CCS(=O)(=O)N1CC2(C1)[C@H](c1ccccc1)[C@H](CO)N2CCC(F)(F)F,.,.,12.7,.,.,.
Cc1cc(NC(=O)COC(=O)C2CCN(S(=O)(=O)c3c(Cl)cccc3Cl)CC2)no1,-4.7,.,.,-2.6,3.3,92.0*
CC(C)[C@@H]1CC[C@@H](C)C[C@H]1OC(=O)C[n+]1cc(-c2ccc(Cl)cc2)n2c1CCCCC2,30.0,49.5,.,78.7*,.,63.9*
CC(C)CCNC(=O)C(c1ccc(O)cc1)N(Cc1cccs1)C(=O)C1COc2ccccc2O1 (stereo unspecified),4.7,27.8,?,-4.8,4.7,55.0*
C[C@H]1CN([C@@H](C)CO)C(=O)c2cc(C#Cc3ccncc3)cnc2O[C@H]1CN(C)C(=O)CN(C)C,.,.,-7.9,.,.,.
CC(C)NC(=O)Nc1ccc2c(c1)C(=O)N([C@@H](C)CO)C[C@@H](C)[C@H](CN(C)C(=O)CCCN(C)C)OCCCC[C@H](C)O2,.,.,-0.3,.,.,.
Cc1ccccc1Nc1nc(N)c2ccccc2n1,4.0,-33.7,2.8,-27.4,29.2,53.5*
O=C(COc1ccc(Cl)cc1Cl)NC1CCSC1=O (stereo unspecified),-27.7,-34.0,.,-90.3,93.5*,-3.8
CCN1CCN(c2ccc(S(=O)(=O)N3CCOCC3)cc2NC(=O)/C=C/c2ccc([N+](=O)[O-])cc2)CC1,2.2,-17.4,-18.3,64.2*,-63.6,-17.1
COc1cc(CCC(=O)Nc2ccc(C)c(S(=O)(=O)N3CCCCCC3)c2)cc(OC)c1OC,28.0,33.8,6.7,25.8,-23.7,51.3*
Cc1c(CCO)c(=O)n2n1CCCC2,52.1*,-2.4,4.0,-2.2,2.1,-1.0
Cc1cccc(-c2ccc3ncnc(NCc4cccnc4)c3c2)c1,-9.4,2.6,-0.2,11.5,-11.3,12.8
O=C(c1ccc(Cl)cc1)N1CCCCC(Sc2nnc(-c3ccc4c(c3)OCO4)o2)C1=O (stereo unspecified),74.8*,57.8*,.,80.3*,-79.9,97.6*
CCN(CC)S(=O)(=O)c1cc(C(=O)O)c(Cl)cc1Cl,-6.1,-9.1,.,3.2,3.2,-6.0
C[C@@H]1CN([C@@H](C)CO)C(=O)c2cc(NC(=O)Nc3ccc(F)cc3)ccc2O[C@H]1CN(C)Cc1ccc(C(F)(F)F)cc1,.,.,22.2,.,.,.
COc1ccc(NC(=O)c2ccccc2F)cc1Cl,-31.8,-50.2,.,-57.3,50.2,-33.0
CC(=O)O/N=C(\N)c1ccc(-c2csnn2)cc1,-15.4,-39.8,-20.6,-45.1,43.3,-2.5
C[C@@H]1CN([C@@H](C)CO)C(=O)c2cc(C3=CCCC3)cnc2O[C@H]1CN(C)S(=O)(=O)c1cn(C)cn1,.,.,-14.9,.,.,.
SMILES,EBV LMP1 NFkB,TROY signal inh,LGR2 antag,TRPM1 prom inh,MITF TRPM1 HTS,TWEAK-Fn14 inh
CCC(=O)N1CC(=O)N2[C@H](C1)[C@H](c1ccc(-c3cccc(C(=O)N(C)C)c3)cc1)[C@@H]2CO,.,.,-10.7,.,.,.
O=C(CCNC(=O)c1ccccc1Cl)Nc1nc(-c2ccc3ccccc3c2)cs1,21.7,34.1,24.6,-7.4,6.3,53.3*
Cc1ccc(CNc2nc3ccccc3s2)s1,24.7,41.0,.,4.8,-1.6,80.0*
Nc1nc(Sc2ccc([N+](=O)[O-])c3nonc23)c2[nH]cnc2n1,3.2,-7.0,.,82.1*,.,32.3
O=C1NC(=S)NC1=Cc1ccc(Cl)cc1Cl,4.9,-7.0,1.8,6.1,-4.7,-6.1
COc1ccc(C(=O)/C=C/c2ccc(OC)cc2OC)c(O)c1,-12.7,-60.7,-87.9,-91.2,93.4*,-7.4
CN(C(=O)CCN1C(=O)/C(=C/c2ccc(F)cc2)SC1=S)C1CCS(=O)(=O)C1 (stereo unspecified),8.9,-8.6,15.5,.,.,-3.8
Cc1cnc(C(=O)Nc2ccc(C(C)C)cc2)cn1,-24.8,-26.7,-68.3,-124.2,131.4*,-13.6
O=C(O)CC/C(=C\c1ccc(N2CCOCC2)c([N+](=O)[O-])c1)c1nc2ccccc2s1,2.0,32.6,-15.6,-2.9,-2.4,-11.4
N#Cc1ccccc1OCC(=O)Nc1ccc2c(c1)OCCCO2,-25.3,-83.7,-59.9,-110.0,.,18.7
CCc1ccc(/C=C2/SC(=S)N(CCCC(=O)Nc3ccccc3C(=O)O)C2=O)cc1,2.4,74.7*,2.9,27.5,-25.8,32.8
COc1ccc(NC(=O)N(C)C[C@@H]2Oc3c(NC(=O)NC4CCCCC4)cccc3C(=O)N([C@H](C)CO)C[C@@H]2C)cc1,.,.,7.6,.,.,.
Cc1c(C(=O)Nc2ccncc2)sc2nc(-c3ccccc3)cn12,6.4,27.8,-14.7,.,.,68.3*
CC(C)NC(=O)Nc1ccc2c(c1)C(=O)N([C@@H](C)CO)C[C@@H](C)[C@H](CN(C)CC1CCCCC1)OCCCC[C@@H](C)O2,.,.,1.7,.,.,.
COc1ccc(/C=N/NC(=O)c2ccc(N(C)S(=O)(=O)c3ccccc3)cc2)cc1,-14.6,-4.0,16.6,10.2,-12.3,51.4*
COc1ccc(/C=C/C(=O)Nc2cc(C)nn2-c2nc3ccccc3[nH]2)cc1,-20.1,-58.0,-7.8,-102.8,92.0*,13.9
COc1cccc2sc(Nc3nc(-c4ccccn4)cs3)nc12,46.1*,-21.6,.,52.7,-53.2,103.9*
C[C@@H]1CN([C@@H](C)CO)C(=O)c2cc(NC(=O)CCC(F)(F)F)ccc2O[C@H]1CN(C)Cc1ccccc1,.,.,3.8,.,.,.
CC(=O)Nc1ccc(NC(=O)c2nc(S(=O)(=O)Cc3ccccc3)ncc2Cl)cc1,-3.4,48.0,-13.0,87.5*,-87.9,57.6*
N#C/C(=N\Nc1ccc(Br)cc1)C(=N)N1CCOCC1,-25.5,-2.9,-83.6,-97.6,91.9*,-3.5
CNc1nc(-c2ccccn2)nnc1-c1ccccc1,3.1,1.2,.,4.3,-3.1,4.0
COC(=O)C1=C(C)N(Cc2ccccc2)C(=NCc2ccccc2)N[C@H]1c1cccc(C(F)(F)F)c1,7.5,17.1,.,89.1*,-87.3,-6.7
COc1ccc(-c2ccc3c(c2)O[C@H](CN(C)Cc2ccccc2C(=O)O)[C@H](C)CN([C@H](C)CO)S3(=O)=O)cc1,.,.,-20.6,.,.,.
